Test results as given in PubChem BioAssay AID1159580 (chemical genetic matrix, 2015).
“And” between values parts separate entries of the source, which are not always exact repeats. Equal values may be shown once. In all, about 5,500 compounds went through this assay and about 2,000 (36%) were called active. About 18% were inconclusive and are not listed. Cut-off read from the data, not from the text of the source: active = normalized growth mostly below about 0.91 (no sharp cut-off); inconclusive = no clear call, values can overlap the other calls; inactive = mostly above about 0.92. This is one part of the list.

Experiment: chemical genetic growth profiling, strain panel (AID 1159580);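 note: tested at 20 µM; growth read once vehicle control cultures reached saturation at 30 °C; 1 = growth at the plate median or of vehicle wells; lower values mean less growth of the strain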
Conditions: S. cerevisiae deletion strains, growth OD

Measured: normalized growth

O=C(O)C1=C[C@@H](O)[C@@H](O)[C@H](O)C1
inactive: locus YAL013W, strain DEP1, active compounds read low 1.02 | locus YAL021C, strain ccr4, active compounds read low 1 | locus YAL026C, strain drs2, active compounds read low 0.978 | locus YAL030W, strain snc1, active compounds read low 0.969 | locus YBL061C, strain skt5, active compounds read low 0.974 | locus YBR009C, strain hhf1, active compounds read low 0.988 | locus YBR021W, strain FUR4, active compounds read low 1.02 | locus YBR023C, strain chs3, active compounds read low 0.988 | locus YBR171W, strain sec66, active compounds read low 0.985 | locus YBR229C, strain ROT2, active compounds read low 1.01 | locus YBR231C, strain swc5, active compounds read low 0.98 | locus YBR279W, strain paf1, active compounds read low 0.977 | locus YCL011C, strain gbp2, active compounds read low 0.99 | locus YCL016C, strain dcc1, active compounds read low 0.987 | locus YCL029C, strain bik1, active compounds read low 1.01 | locus YCL061C, strain MRC1, active compounds read low 0.989 | locus YCL069W, strain vba3, active compounds read low 0.977 | locus YCR088W, strain abp1, active compounds read low 0.974 | locus YDL005C, strain med2, active compounds read low 0.976 | locus YDL035C, strain GPR1, active compounds read low 1.04 | locus YDL040C, strain nat1, active compounds read low 0.987 | locus YDL074C, strain BRE1, active compounds read low 1.07 | locus YDL101C, strain DUN1, active compounds read low 1.03 | locus YDL134C, strain PPH21, active compounds read low 0.999 | locus YDL185W, strain tfp1, active compounds read low 1.01 | locus YDL192W, strain arf1, active compounds read low 1.02 | locus YDR001C, strain nth1, active compounds read low 0.975 | locus YDR069C, strain doa4, active compounds read low 0.97 | locus YDR101C, strain arx1, active compounds read low 1.04 | locus YDR137W, strain rgp1, active compounds read low 0.977 | locus YDR150W, strain NUM1, active compounds read low 1.02 | locus YDR159W, strain sac3, active compounds read low 0.979 | locus YDR162C, strain NBP2, active compounds read low 1.01 | locus YDR195W, strain ref2 0.946 | locus YDR297W, strain sur2, active compounds read low 0.963 | locus YDR318W, strain mcm21, active compounds read low 0.999 | locus YDR334W, strain swr1, active compounds read low 0.966 | locus YDR335W, strain msn5, active compounds read low 0.976 | locus YDR388W, active compounds read low 1.01 | locus YDR392W, strain spt3, active compounds read low 1.04 | locus YDR502C, strain sam2, active compounds read low 1.01 | locus YEL003W, strain gim4, active compounds read low 0.979 | locus YEL037C, strain rad23, active compounds read low 0.971 | locus YEL061C, strain CIN8 (second series), active compounds read low 0.973 | locus YEL061C, strain CIN8, active compounds read low 1.01 | locus YER015W, strain faa2, active compounds read low 0.988 | locus YER016W, strain bim1, active compounds read low 0.977 | locus YER110C, active compounds read low 1.01 | locus YER111C, strain swi4, active compounds read low 0.967 | locus YER155C, strain BEM2 (second series), active compounds read low 0.958 | locus YER155C, strain BEM2, active compounds read low 1.01 | locus YER167W, strain BCK2, active compounds read low 1.01 | locus YFR010W, strain ubp6, active compounds read low 0.964 | locus YGL078C, strain dbp3, active compounds read low 1.01 | locus YGL086W, strain mad1, active compounds read low 1.07 | locus YGL167C, strain pmr1, active compounds read low 0.977 | locus YGL173C, strain kem1, active compounds read low 0.974 | locus YGL227W, strain vid30, active compounds read low 0.986 | locus YGL240W, strain doc1, active compounds read low 0.988 | locus YGL248W, strain PDE1, active compounds read low 1.03 | locus YGL253W, strain hxk2, active compounds read low 0.984 | locus YGR135W, strain pre9, active compounds read low 1.02 | locus YGR252W, strain gcn5, active compounds read low 0.931 | locus YHR013C, strain ard1, active compounds read low 0.949 | locus YHR027C, strain rpn1, active compounds read low 0.968 | locus YHR030C, strain SLT2, active compounds read low 1.01 and 0.984 | locus YHR079C, strain IRE1 (second series), active compounds read low 1.01 | locus YHR079C, strain IRE1, active compounds read low 0.972 | locus YHR094C, strain hxt1, active compounds read low 0.993 | locus YHR129C, strain ARP1, active compounds read low 1.02 | locus YHR142W, strain chs7, active compounds read low 0.995 | locus YHR200W, strain rpn10, active compounds read low 0.996 | locus YIL066C, strain RNR3, active compounds read low 1.02 | locus YIL073C, strain SPO22, active compounds read low 1.08 | locus YIL125W, strain kgd1, active compounds read low 1.03 | locus YIR030C, strain dcg1, active compounds read low 0.999 | locus YJL092W, strain hpr5, active compounds read low 0.976 | locus YJL095W, strain BCK1 (second series), active compounds read low 0.978 | locus YJL095W, strain BCK1, active compounds read low 1.04 and 0.998 | locus YJL115W, strain asf1, active compounds read low 0.952 | locus YJL129C, strain trk1, active compounds read low 0.981 | locus YJL134W, strain LCB3, active compounds read low 1.01 | locus YJL154C, strain vps35, active compounds read low 0.983 | locus YJL164C, strain tpk1, active compounds read low 0.981 | locus YJL166W, strain qcr8, active compounds read low 0.974 | locus YJL168C, strain set2, active compounds read low 1.01 | locus YJL187C, strain SWE1 (second series), active compounds read low 1.04 | locus YJL187C, strain SWE1, active compounds read low 0.976
